Assay outcomes from PubChem BioAssay.
SW480 rereplic: A quantitative high throughput screen for small molecules that induce DNA re-replication in SW480 colon adenocarcinoma cells. SW480 DNA re-replication, Hoechst DNA content imaging, 48 h. Potency, µM (top dose mostly 46.1 µM), inactives show top-dose re-replication activation, most hits filed as activators. 340,000 tested, 1.8% active; further: % of control where 0% means no effect; nearly all actives have a fitted effect of over 55% in size
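Readout is total intensity of Hoechst-stained nuclei, excited at 405 nm and collected at 500-530 nm. Compound treatment lasted 48 hr at 37 C in 5% CO2 before staining.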
KB-V1 MDR tox: qHTS assay for MDR1-selective chemotherapeutics: Primary screen using the drug-selected MDR subline cells KB-V1 | Potency, µM (doses to about 46.1 µM), actives largely listed as cytotoxic | KB-V1 MDR cells viability, CellTiter-Glo, 72 h | 400,000 tested, 3.4% active; further: on the % scale 0 is the no-effect control and ±100 the full control effect; nearly all actives have a fitted effect of over 60% in size
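KB-V1 cells (P-gp-expressing MDR subline of KB-3-1) in phenol-red-free DMEM with 10% FBS were exposed to library compounds over a concentration series for 72 h at 37 degrees C. Viability read by CellTiter-Glo luminescence; concentration-effect curves fitted after normalization.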
KB-3-1 tox: qHTS assay for MDR1-selective chemotherapeutics: Primary screen using the parental adenocarcinoma cell KB-3-1 | KB-3-1 viability, CellTiter-Glo ATP luminescence, 72 h | Potency, µM (top dose mostly 46.1 µM), actives largely listed as cytotoxic | 400,000 tested, 1.4% active; further: on the % scale 0 is the no-effect control and ±100 the full control effect; nearly all actives have a fitted effect of over 60% in size
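KB-3-1 cells, DMEM (no phenol red) + 10% FBS; compound by pin transfer, 72 h, 37 °C. Readout: CellTiter-Glo luminescence after 10 min. Data normalized, curve-fitted.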
MCF10A rereplic: A quantitative high throughput screen for small molecules that induce DNA re-replication in MCF 10a normal breast cells; MCF 10A DNA re-replication, Hoechst nuclear intensity, 48 h; Potency, µM (doses to about 46.1 µM), without a hit: at the highest dose activity, positive = re-replication, usual class: activators; 350,000 tested, 2.9% active; AID 624296, 2012; further: % of control where 0% means no effect; nearly all actives have a fitted effect of over 50% in size
ELG1 DNA repair: qHTS screen for small molecules that inhibit ELG1-dependent DNA repair in human embryonic kidney (HEK293T) cells expressing luciferase-tagged ELG1 | HEK293T ELG1-luciferase reporter, luminescence, 16 h; DNA damage induced by 5-fluorouridine | Potency, µM (series often up to 46.1 µM), without a hit: at the highest dose activity change, negative = inhibition, hits mostly inhibitors | 330,000 tested, 2.3% active; further: on the % scale 0 is the no-effect control and ±100 the full control effect; nearly all actives have a fitted effect of over 55% in size
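In this reporter screen, reduction of luminescence relative to DMSO vehicle indicated activity. Compounds and 5-fluorouridine were added together to 2,000 cells per well, incubated for 16 hr at 37 °C, then developed with ONE-Glo.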
Starred values were filed as active, the others as inactive; i = inactive; ? = inconclusive; . = not tested or not shown. A selection: hits, their analogues and other compounds. The true share with any hit is near 8.1%. The call rests on the fitted dose curve; in most records, active means well fitted curve in the direction sought with a large enough effect; inconclusive means small, poorly fitted or top-dose-only effect, or another doubt; inactive means no such curve, though single readings can be large; an effect the other way counts as inactive or inconclusive. Potency means the concentration at half of the fitted maximal effect.

SMILES | SW480 rereplic | KB-V1 MDR tox | KB-3-1 tox | MCF10A rereplic | ELG1 DNA repair
Cc1ccc(C)c(N2N=C(C(=O)Nc3ccccc3N3CCCC3)CCC2=O)c1 | ? | ? | i | 21µM* | ?
O=C1Nc2ccc(Br)cc2C1=C1CCCCC1 | ? | ? | i | 18µM* | ?
CCCC(=O)NNc1c2ccccc2nc2ccccc12 | -9% | 16µM* | i | -9% | 3%
O=C(Nc1cc(Sc2ccccn2)cc([N+](=O)[O-])c1)c1ccc(Cl)cc1 | -3% | ? | 21µM* | ? | ?
CCOC(=O)C1=C(COC(=O)[C@@H](NC(=O)c2cccc(C)c2)C(C)C)NC(=O)NC1C (stereo not given in full) | -2% | i | i | 5% | ?
C/C=C(\C)C(=O)N1CCC(C(=O)c2ccccc2)CC1 | -6% | i | i | 2% | 1%
O=C(NC(=S)Nc1ccc(CN2CCOCC2)cc1)c1ccc2c(c1)OCCO2 | ? | 21µM* | 18µM* | ? | ?
COc1ccc(N(CC(=O)Nc2cc(Cl)ccc2OC)S(=O)(=O)c2c(C)noc2C)cc1 | ? | 3.3µM* | 4.6µM* | ? | -16%
COc1ccccc1CNS(=O)(=O)c1ccc2c(c1)NC(=O)CC(=O)N2 | . | i | i | . | .
COc1ccc2c(C)c(Cl)c(=O)oc2c1 | 1% | i | i | 0% | 21%
Cc1ccc(-c2cccc(C3CC=CC4C3C(=O)N(Cc3ccccc3)C4c3cc(C)ccc3F)c2)cc1 (stereo not given) | -1% | i | 21µM* | -1% | 2%
CCc1ccc(NC(=O)CSC2=Nc3ccccc3C3=NC(CCC(=O)NCc4ccccc4OC)C(=O)N23)cc1 (stereo not given) | . | i | i | . | .
COc1ccccc1-c1nn(Cc2ccccc2)cc1/C=C/C(=O)O | -17% | i | i | -3% | 0%
CC1CCN(CCOc2ccc(OCc3ccccc3)cc2)CC1 | 0% | 15µM* | i | ? | ?
CC1CCCN(C(=O)c2ccc([N+](=O)[O-])o2)C1 (stereo not given) | ? | i | i | 19% | -9%
CC(=O)/C(N=Nc1ccc(C(=O)O)cc1[N+](=O)[O-])=C(\C)O | -22% | ? | i | 6% | 5%
Cc1csc(CN(C)C(=O)CC2C(=O)NCCN2Cc2ccc(F)c(F)c2)n1 (stereo not given) | -3% | . | . | 4% | 13%
Clc1ccc(CN2CCN(c3ncnc4scc(-c5cccs5)c34)CC2)cc1 | -3% | 13µM* | ? | ? | 23µM*
COc1cccc(NC(=O)N(C)C[C@@H]2OCc3cnnn3CCCC(=O)N([C@H](C)CO)C[C@@H]2C)c1 | . | i | i | . | .
Nc1c([N+](=O)[O-])cc2c3c(cccc13)CC2 | . | i | i | . | .
c1ccc(-c2nc(N3CCCCCC3)c3ccccc3n2)nc1 | 15% | ? | 3.7µM* | ? | 2.6µM*
CN(C)S(=O)(=O)c1cccc(NC(=S)N/N=C/C(c2ccccc2)c2ccccc2)c1 | 0% | 21µM* | i | 6% | 13%
Cc1nn(CC(=O)Nc2ccc3c(c2)OCO3)c(C)c1Cl | 0% | i | i | 0% | 25%
COc1ccc(-c2cc3ccc(O)c(CN4CCCC(C)C4)c3oc2=O)cc1OC (stereo not given) | . | i | i | . | .
COc1cc(NC(=O)c2ccccc2Cl)ccc1NC(=O)c1cccs1 | -7% | i | i | -2% | ?
SMILES | SW480 rereplic | KB-V1 MDR tox | KB-3-1 tox | MCF10A rereplic | ELG1 DNA repair
CN[C@@H](CO)C(=O)NC[C@H]1O[C@@H](n2cnc3c(=O)[nH]c(N)nc32)[C@H](O)[C@@H]1O | . | i | i | . | .
COc1ccc(C2=C(O)C(C)N(c3ccccc3)C2=N)cc1OC (stereo not given) | -1% | i | i | 4% | 8%
O=C1NC(CCc2ccccc2)C(=O)N1Cc1ccccc1Cl (stereo not given) | -5% | 16µM* | i | -2% | 4%
O=S1(=O)CCOC[C@H](c2ccccc2)N1Cc1ccc(F)cc1 | . | i | i | . | .
Cc1cccc(NC2=C(NC(=O)c3ccccc3)C(=O)c3ccccc3C2=O)c1 | 18µM* | 15µM* | i | ? | ?
COc1ccc(OCC(=O)Nc2cccc3ncccc23)cc1 | -8% | ? | i | 1% | -11%
Cc1[nH]c2ccc(C(=O)O)cc2c1C | 26µM* | i | i | 23µM* | ?
COc1ccc2nc(NC(=O)CCn3cccc3)sc2c1 | 1% | 18µM* | i | 2% | 26%
CN(C)c1ccc(/C=C2\c3ccccc3-c3ccc(N(C)C)cc32)cc1 | . | i | i | . | .
Cc1ccc(NC(=O)N2CCN(Cc3ccc4c(c3)OCO4)CC2)cc1 | -1% | 21µM* | i | 0% | -12%
COc1ccc(/C(C)=N\NS(C)(=O)=O)c(OC)c1 | 0.58µM* | i | i | -6% | 7%
CCOc1ccc(C(C)NC(=O)c2ccccc2F)cc1 (stereo not given) | -97% | 16µM* | i | 1% | 5%
CSCCC(NC(=O)c1ccccc1Br)C(=O)NNC(=O)c1ccncc1 (stereo not given) | 5% | i | i | -8% | 9%
CCC1=NN(C(=O)c2ccccc2O)C(O)(c2ccccc2)C1 (stereo not given) | 16µM* | ? | ? | ? | -13%
CC(Cl)=CCn1c(NCCc2ccccc2)nc2c1c(=O)n(C)c(=O)n2C | . | i | i | . | .
Nc1nc(Sc2ccc([N+](=O)[O-])cc2[N+](=O)[O-])n[nH]1 | ? | i | ? | -9% | ?
O=[N+]([O-])c1cc(/C=N/O)ccc1SCc1ccccc1Cl | ? | 21µM* | i | ? | 19%
Cc1nn(CC(=O)NC2CC2)c(C)c1S(=O)(=O)N(C)C | . | i | i | . | .
O=C(NCc1cccnc1)C1c2ccccc2C(=O)N1C1CCCCCC1 (stereo not given) | -5% | 18µM* | i | 1% | 5%
CC(C)Cn1c(SCC(=O)Nc2cccc(S(N)(=O)=O)c2)nc2ccccc2c1=O | 6% | i | i | -2% | 16µM*
CC(=O)Nc1ccc(Oc2cc(NC(C)=O)cc([N+](=O)[O-])c2)cc1 | -110% | i | i | ? | 3%
CCN(CC)C(=O)C1CCCc2c1[nH]c1ccc(Cl)cc21 (stereo not given) | -8% | i | 6.5µM* | -7% | ?
